# Experimental data taken from PubChem BioAssay AID2662 (National Center for Advancing Translational Sciences (NCATS), 2010).
# In all, about 290,000 compounds went through this assay and about 110 (0.038%) were called active. Roughly 3% stayed inconclusive and do not appear here. Calls come from the whole dose curve; as a rule, active = well fitted inhibition curve with a large enough effect in the polarisation, with a control signal flat (not every such curve was filed as active); inconclusive = small, poorly fitted or top-dose-only effect, or effect the other way, or a change in a side signal; inactive = no such curve, though single readings can be large or run the other way; the % refers to the polarisation. This excerpt belongs to a sample that is enriched for actives.
# Target: Histone-lysine N-methyltransferase 2A (Homo sapiens) (UniProt Q03164)
# Sequence (Q03164 whole entry, looked up, the tested form may be a part): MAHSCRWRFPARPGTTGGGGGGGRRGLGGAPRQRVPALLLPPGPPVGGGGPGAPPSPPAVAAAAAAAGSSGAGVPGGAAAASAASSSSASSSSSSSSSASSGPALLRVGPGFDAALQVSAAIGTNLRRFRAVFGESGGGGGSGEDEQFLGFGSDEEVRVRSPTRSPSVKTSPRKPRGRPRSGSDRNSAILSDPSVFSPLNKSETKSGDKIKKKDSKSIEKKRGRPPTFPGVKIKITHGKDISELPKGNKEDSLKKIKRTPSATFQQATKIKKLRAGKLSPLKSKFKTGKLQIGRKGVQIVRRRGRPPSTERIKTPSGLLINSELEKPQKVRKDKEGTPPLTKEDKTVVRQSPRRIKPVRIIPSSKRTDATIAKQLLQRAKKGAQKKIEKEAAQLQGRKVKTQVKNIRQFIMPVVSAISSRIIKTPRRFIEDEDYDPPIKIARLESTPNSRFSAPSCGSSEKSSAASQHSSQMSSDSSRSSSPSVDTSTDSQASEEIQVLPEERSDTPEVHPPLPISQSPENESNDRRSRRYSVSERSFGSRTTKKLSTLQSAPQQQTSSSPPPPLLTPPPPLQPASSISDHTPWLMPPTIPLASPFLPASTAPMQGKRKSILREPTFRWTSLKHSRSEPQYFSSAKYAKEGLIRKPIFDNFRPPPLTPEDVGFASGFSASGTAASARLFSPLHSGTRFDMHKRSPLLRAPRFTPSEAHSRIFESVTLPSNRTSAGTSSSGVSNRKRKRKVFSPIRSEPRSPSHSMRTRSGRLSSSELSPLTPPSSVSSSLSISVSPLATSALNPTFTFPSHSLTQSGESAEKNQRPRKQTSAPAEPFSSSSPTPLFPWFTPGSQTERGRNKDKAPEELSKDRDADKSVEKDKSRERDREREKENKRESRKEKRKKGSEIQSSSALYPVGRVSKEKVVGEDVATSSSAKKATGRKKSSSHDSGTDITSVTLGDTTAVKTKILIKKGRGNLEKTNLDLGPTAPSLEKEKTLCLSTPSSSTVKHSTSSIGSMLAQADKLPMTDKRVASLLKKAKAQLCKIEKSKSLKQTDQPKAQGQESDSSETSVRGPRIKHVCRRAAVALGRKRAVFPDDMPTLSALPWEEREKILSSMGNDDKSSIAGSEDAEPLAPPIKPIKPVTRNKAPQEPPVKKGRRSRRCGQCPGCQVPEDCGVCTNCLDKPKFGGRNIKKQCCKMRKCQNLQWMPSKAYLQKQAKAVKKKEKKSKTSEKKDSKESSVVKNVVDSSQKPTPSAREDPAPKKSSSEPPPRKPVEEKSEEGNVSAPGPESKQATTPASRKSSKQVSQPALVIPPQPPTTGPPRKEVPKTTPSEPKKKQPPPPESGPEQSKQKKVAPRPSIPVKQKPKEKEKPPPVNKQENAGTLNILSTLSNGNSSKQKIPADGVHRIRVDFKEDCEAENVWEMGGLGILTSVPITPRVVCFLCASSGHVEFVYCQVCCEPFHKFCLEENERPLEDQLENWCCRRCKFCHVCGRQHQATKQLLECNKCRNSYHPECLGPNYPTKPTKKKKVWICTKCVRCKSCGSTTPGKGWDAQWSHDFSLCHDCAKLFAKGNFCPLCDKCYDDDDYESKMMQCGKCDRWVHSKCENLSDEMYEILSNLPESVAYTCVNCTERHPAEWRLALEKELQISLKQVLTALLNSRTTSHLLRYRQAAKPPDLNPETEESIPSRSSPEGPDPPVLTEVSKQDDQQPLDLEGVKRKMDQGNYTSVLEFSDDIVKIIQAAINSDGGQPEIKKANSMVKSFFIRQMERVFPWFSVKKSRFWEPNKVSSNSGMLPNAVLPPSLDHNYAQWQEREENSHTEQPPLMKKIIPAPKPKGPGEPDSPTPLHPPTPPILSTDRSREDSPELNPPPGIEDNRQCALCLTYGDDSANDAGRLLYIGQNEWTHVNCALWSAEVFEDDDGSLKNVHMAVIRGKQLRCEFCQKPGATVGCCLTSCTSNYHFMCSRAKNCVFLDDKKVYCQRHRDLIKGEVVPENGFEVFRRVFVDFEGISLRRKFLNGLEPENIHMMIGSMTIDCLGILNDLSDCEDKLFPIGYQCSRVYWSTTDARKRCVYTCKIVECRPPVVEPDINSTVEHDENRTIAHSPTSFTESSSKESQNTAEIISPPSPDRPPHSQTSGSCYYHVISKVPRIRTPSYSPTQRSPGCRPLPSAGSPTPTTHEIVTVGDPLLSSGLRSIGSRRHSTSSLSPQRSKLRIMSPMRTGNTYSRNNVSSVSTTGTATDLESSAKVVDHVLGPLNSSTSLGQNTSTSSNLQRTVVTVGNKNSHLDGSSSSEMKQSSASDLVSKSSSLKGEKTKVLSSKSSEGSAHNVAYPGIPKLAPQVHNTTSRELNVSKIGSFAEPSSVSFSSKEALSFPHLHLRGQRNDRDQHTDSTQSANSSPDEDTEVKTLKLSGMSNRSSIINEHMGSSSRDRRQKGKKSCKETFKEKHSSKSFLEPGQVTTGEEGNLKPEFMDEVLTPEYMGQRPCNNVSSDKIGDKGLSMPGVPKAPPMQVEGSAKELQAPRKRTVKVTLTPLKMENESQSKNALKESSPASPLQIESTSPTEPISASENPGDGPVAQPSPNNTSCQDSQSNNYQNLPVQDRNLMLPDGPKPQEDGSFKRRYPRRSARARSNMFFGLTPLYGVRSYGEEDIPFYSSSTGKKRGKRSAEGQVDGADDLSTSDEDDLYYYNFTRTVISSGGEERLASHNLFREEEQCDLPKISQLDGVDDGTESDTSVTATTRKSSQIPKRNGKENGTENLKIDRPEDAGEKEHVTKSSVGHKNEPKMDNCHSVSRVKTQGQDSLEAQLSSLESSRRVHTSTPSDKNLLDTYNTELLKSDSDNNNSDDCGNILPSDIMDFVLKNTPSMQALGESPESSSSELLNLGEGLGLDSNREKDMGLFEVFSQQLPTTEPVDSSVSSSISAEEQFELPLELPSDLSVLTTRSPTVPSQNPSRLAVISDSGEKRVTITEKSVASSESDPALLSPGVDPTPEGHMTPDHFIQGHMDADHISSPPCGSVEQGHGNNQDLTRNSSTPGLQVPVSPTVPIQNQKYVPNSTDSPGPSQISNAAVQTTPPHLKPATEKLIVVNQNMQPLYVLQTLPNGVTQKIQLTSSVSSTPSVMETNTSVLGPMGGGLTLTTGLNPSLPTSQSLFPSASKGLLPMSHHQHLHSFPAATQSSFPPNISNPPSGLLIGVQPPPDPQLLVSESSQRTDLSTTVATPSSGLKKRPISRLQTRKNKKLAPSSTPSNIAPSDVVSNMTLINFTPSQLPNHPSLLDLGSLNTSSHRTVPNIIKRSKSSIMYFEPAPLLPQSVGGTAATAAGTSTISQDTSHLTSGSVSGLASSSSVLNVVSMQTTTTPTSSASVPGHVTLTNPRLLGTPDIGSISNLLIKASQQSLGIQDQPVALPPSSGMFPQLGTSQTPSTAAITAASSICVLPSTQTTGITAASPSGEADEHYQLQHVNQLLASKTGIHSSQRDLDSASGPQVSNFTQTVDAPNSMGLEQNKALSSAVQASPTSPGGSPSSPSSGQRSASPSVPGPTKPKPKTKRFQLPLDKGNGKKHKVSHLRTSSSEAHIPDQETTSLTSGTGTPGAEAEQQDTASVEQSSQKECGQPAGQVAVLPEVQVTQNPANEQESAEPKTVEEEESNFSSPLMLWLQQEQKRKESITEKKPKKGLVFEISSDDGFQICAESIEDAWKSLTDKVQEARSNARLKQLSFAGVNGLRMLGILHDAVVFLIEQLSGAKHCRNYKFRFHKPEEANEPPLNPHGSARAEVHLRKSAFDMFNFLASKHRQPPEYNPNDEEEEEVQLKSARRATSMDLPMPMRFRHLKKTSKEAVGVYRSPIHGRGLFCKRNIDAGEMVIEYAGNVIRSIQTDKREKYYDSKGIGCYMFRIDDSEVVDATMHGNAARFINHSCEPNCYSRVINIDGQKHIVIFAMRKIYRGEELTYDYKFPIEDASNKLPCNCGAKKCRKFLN
# Experiment: qHTS Fluorescence Polarization Assay for Inhibitors of MLL CXXC domain - DNA interaction
# Details: MLL-CXXC / FITC-HOXA9 DNA fluorescence polarization; series mostly up to 115 µM; activity change, negative = inhibition: at the top concentration
# How it was run: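 Purified MLL-CXXC (added from a 7 uM solution) was preincubated 5 min at ambient with pinned compounds in 50 mM Tris-HCl pH 7.5, 50 mM NaCl, 1 mM DTT, 0.05% BSA. Fluorescein-labeled HOX-A9 DNA (50 nM solution) followed, 30 min, then polarization read.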
row,SMILES,"activity change, negative = inhibition"
1,Cc1ccc(NC(=O)CSc2nn3c(=O)c(C)nnc3s2)cc1Cl,4.2% (inactive)
2,Cc1ccc(NC(=O)NC(=O)c2ccccc2)cc1F,15.1% (inactive)
3,Cc1cccc(N(C)C(=O)CN2C(=O)COc3ccc(S(=O)(=O)N4CCCCCC4)cc32)c1,-1.72% (inactive)
4,CCOc1ccccc1NC(=O)C1CCCN(S(=O)(=O)c2ccccc2)C1 (centres undefined),0.776% (inactive)
5,CC(C)(C)c1ccc(C(=O)N2CCN(CCNC(=O)C(=O)Nc3ccc(F)cc3)CC2)cc1,-10.7% (inactive)
6,COc1cccc(OCC(O)CNC(=O)c2oc3c(C)c(C)ccc3c2C)c1 (centres undefined),1.3% (inactive)
7,Cc1cc(-c2nnc(SCC(=O)Nc3ccc(S(N)(=O)=O)cc3)n2N)n[nH]1,12.2% (inactive)
8,O=C(NCc1ccccc1)C(c1ccccc1)N(C(=O)c1csnn1)c1ccc(F)cc1 (centres undefined),21.8% (inactive)
9,COc1ccccc1C(=O)NC(CCSC)C(=O)NNC(=O)c1csc(N2CCOCC2)n1 (centres undefined),-2.58% (inactive)
10,O=C(NCCc1ccccn1)c1nc(Cn2cc([N+](=O)[O-])cn2)no1,0.842% (inactive)
11,COC(=O)c1ccc(CNC(=O)C2CCC(=O)N(Cc3cccc(F)c3)C2)cc1 (centres undefined),4.84% (inactive)
12,CS(=O)(=O)N(CC(=O)Nc1ccc(F)cc1)C1CCCCC1,-8.63% (inactive)
13,COc1ccc2nc(C)cc(Nc3cccc(C(=O)O)c3)c2c1,-14.3% (inactive)
14,CCCc1cc(C(=O)N2CCCC(CO)(CCCc3ccccc3)C2)n(C)n1 (centres undefined),3.59% (inactive)
15,Cc1cc(C)cc(N(CCC#N)C(=O)CN2C(=O)NC3(CCCC3)C2=O)c1,-1.49% (inactive)
16,CC(=O)N[C@@H](C)C(=O)N1CCC(n2nccc2NC(=O)CCCc2ccccc2)CC1,4.89% (inactive)
17,CC(=O)c1c(C)n(-c2ccc(C)cc2)c2ccc(O)cc12,8.81% (inactive)
18,O=c1c2cc([N+](=O)[O-])ccc2nc2n1CCC2,9.68% (inactive)
19,COc1ccc(CNS(=O)(=O)c2ccc(NC(=O)N3CCCCC3)cc2)cc1,-3.43% (inactive)
20,C=C1C(=CC=C2CCC[C@@]3(C)[C@@H]2CC[C@H]3[C@H](C)CCCC(C)C)C[C@@H](O)C[C@@H]1O,-2.06% (inactive)

row,SMILES,"activity change, negative = inhibition"
1,COc1ccccc1CCNC(=O)c1c(C)nn(CC(C)C)c1Cl,2.36% (inactive)
2,Cc1cc(C)cc(OCC(=O)Nc2cc(NC(=O)COc3cc(C)cc(C)c3)cc(C(=O)O)c2)c1,-18.7% (inactive)
3,Cc1ccc(C(=O)NCC(=O)OCc2nnc(-c3ccccc3)o2)cc1,-10.8% (inactive)
4,COc1ccc(CNc2cc(C)cc(C)c2)cc1OC,-3.72% (inactive)
5,Cc1ccc(OCC(=O)Nc2ccc(C(=O)O)cc2NC(=O)COc2ccc(C)c(C)c2)cc1C,16.9% (inactive)
6,COc1ccc(N(CC(=O)Nc2ccc(F)c(F)c2)S(=O)(=O)c2c(C)[nH]c(=O)[nH]c2=O)cc1,-1.33% (inactive)
7,CC(=O)c1nn(-c2cccc(C(F)(F)F)c2)c(=O)[nH]c1=O,48.5% (inactive)
8,O=C(CCS(=O)(=O)c1ccc2c(c1)NC(=O)CS2)NCc1ccccc1Cl,3.07% (inactive)
9,COCC1CCN(C(=O)C2CCC(=O)N(CC3CCCCC3)C2)CC1 (centres undefined),22.3% (inactive)
10,S=C(NCCC1=CCCCC1)Nc1ccccc1,-18.3% (inactive)
11,CCC(C)(C)n1nnnc1C(c1ccc(OC)c(OC)c1)N1CCN(C(=O)c2ccco2)CC1 (centres undefined),4.14% (inactive)
12,Cc1csc(NC(=O)CSc2nc(=O)cc(N)n2-c2ccc(F)cc2)n1,1.97% (inactive)
13,O=S(=O)(NC1CCCCC1N1CCN(c2ccccc2F)CC1)c1ccccc1 (centres undefined),-0.732% (inactive)
14,O=C(O)c1ccccc1C(=O)NC1=NN(c2ccccc2)CC1,2.1% (inactive)
15,CCOC(=O)[C@@H]1[C@H]2COc3ccc(Br)cc3[C@H]2N2C(=O)N(c3ccc(Cl)cc3)C(=O)[C@@]12C,-3.58% (inactive)
16,COc1ccc(CN2CCCC(N3CCc4ccccc4C3)C2)c(O)c1 (centres undefined),-1.21% (inactive)
17,O=C(Nc1nnc(S(=O)(=O)N2CCCCCC2)s1)c1cccc(Br)c1,-14.9% (inactive)
18,Cc1ccc(S(=O)(=O)c2nc(-c3cccs3)oc2NCc2cccnc2)cc1,6.33% (inactive)
19,Cc1cnc(C(=O)Oc2cccc(Cl)c2Cl)cn1,-0.91% (inactive)
